The values that follow come from the supplement of paper PMC11624193, “Coupling cellular drug-target engagement to downstream pharmacology with CeTEAM” (Nature Communications, 2024).

The assay addresses PARP1 L713F-nLuc biosensor (HCT116) (UniProt P09874). In words: PARP1 L713F-nLuc/akaLuc ratio relative to DMSO control (biosensor stabilization) (fold change); higher = more PARP1 biosensor stabilization (target engagement / stabilizer), active = hit call of the paper. Particulars: stock concentration (mM; final µM = stock mM x 1): 10; 24 h.

Values without a mark were called inactive.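 How the source made its calls: active = log2 fold change beyond 2 SD from the library mean after excluding viability outliers; inactive = within 2 SD.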

Sequence of PARP1 L713F-nLuc biosensor (HCT116) (P09874 whole entry L713F, looked up): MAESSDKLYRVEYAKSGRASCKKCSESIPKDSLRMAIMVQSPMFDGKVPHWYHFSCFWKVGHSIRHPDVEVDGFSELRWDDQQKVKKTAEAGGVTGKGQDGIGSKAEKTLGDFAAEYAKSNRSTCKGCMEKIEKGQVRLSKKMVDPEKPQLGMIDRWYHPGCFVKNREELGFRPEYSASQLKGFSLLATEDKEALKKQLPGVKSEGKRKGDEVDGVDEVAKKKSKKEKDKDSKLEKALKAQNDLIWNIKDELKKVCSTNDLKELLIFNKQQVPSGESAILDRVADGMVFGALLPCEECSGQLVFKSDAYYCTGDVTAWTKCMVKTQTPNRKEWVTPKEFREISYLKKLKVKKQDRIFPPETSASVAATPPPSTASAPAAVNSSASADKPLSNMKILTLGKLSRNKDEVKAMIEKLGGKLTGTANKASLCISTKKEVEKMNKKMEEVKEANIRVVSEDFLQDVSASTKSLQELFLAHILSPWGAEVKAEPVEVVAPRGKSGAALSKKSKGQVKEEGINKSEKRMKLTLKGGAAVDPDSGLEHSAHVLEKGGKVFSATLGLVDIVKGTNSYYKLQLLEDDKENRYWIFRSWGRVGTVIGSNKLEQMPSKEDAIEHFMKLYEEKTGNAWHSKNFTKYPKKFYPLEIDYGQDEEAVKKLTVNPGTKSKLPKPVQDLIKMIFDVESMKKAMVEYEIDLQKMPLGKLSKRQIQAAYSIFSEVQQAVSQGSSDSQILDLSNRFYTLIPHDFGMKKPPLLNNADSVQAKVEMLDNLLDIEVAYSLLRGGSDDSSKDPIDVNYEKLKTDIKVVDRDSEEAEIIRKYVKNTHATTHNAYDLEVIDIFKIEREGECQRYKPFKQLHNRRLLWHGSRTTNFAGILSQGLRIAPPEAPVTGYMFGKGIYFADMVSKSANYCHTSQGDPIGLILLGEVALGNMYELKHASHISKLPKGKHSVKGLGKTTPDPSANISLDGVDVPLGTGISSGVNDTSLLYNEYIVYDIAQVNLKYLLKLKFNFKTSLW

`NC(=O)c1cccc2cn(-c3ccc([C@@H]4CCCNC4)cc3)nc12` [Niraparib]: the “PARP1 L713F-nLuc/akaLuc ratio” value is 4.32 (active).
With `CONC(=O)c1ccccc1Nc1cc(Nc2cc(C)nn2C(C)C)ncc1Cl`, the “PARP1 L713F-nLuc/akaLuc ratio” value was 0.987.
Consider `O=C(O)Cn1nnc(-c2ccc(CN(CCCCOc3ccc(CN4CCCC4)cc3)CCc3ccccc3)cc2)n1`, for which the “PARP1 L713F-nLuc/akaLuc ratio” value is 1.04.
The same measure for `O=C(Nc1cc(Cl)cc2c1[nH]c1cnccc12)c1cccnc1`: 0.723; for `CC(=O)N1CCN([C@H]2CCC[C@@H](NC(=O)c3cc4c(F)ccc(C)c4[nH]3)C2)CC1`: 1.5.
As for `CN1CCN(c2ccc(C(=O)Nc3ccc([C@@H]4C[C@H]4N)cc3)cc2)CC1`, the “PARP1 L713F-nLuc/akaLuc ratio” value is 0.684.
On to `COc1ccc(C(=O)C2CCN(CC(=O)N(Cc3nc4c(c(=O)[nH]3)COCC4)CC3CC3)CC2)cc1`, for which the “PARP1 L713F-nLuc/akaLuc ratio” value was 1.01.
For the compound `CC(=O)Nc1cccc(-n2c(=O)n(C3CC3)c(=O)c3c(Nc4ccc(I)cc4F)n(C)c(=O)c(C)c32)c1`, the “PARP1 L713F-nLuc/akaLuc ratio” value was 0.502.
With `Cn1ncc(NC(=O)c2nc(-c3c(F)cccc3F)sc2N)c1N1CC[C@@H](N)[C@H](F)CC1`, the “PARP1 L713F-nLuc/akaLuc ratio” value was 0.793.
Turning to `CNC[C@@H](O)COc1ccc(Cl)c(-c2nc(-c3c(C)noc3C)c(C)c(N3CC4(CCN(C(=O)OC)CC4)C3)n2)c1`, the “PARP1 L713F-nLuc/akaLuc ratio” value was 0.955.
For `CCN(CCCOc1ccc2c(Nc3cc(CC(=O)Nc4cccc(F)c4)[nH]n3)ncnc2c1)CCOP(=O)(O)O` [Barasertib], the “PARP1 L713F-nLuc/akaLuc ratio” value is 1.15.
Turning to `CNC(=O)c1cc(COc2nnc(Nc3ccc(Cl)cc3)c3ccoc23)ccn1` [Telatinib], the “PARP1 L713F-nLuc/akaLuc ratio” value was 1.17.
